This is an account of results in PubChem BioAssay (Tox21).

Several values for one entry are separate records, joined by “and”; a condition that tells them apart may be missing. Identical values can stand only once. A number with no mark means an inactive call. Inconclusive results are not listed. Activity calls are given as the source filed them. Unless noted, calls come from the whole dose curve; as a rule, active = well fitted curve in the direction sought with a large enough effect in the repeat runs; inconclusive = weak or mixed curves; inactive = no such curve, though single readings can be large; an effect the other way counts as inactive or inconclusive.

Assay [1] is described as follows: Human pregnane X receptor (PXR) small molecule agonists, qHTS cell viability counter screen (AID 1346977). Note: nearly all actives have a fitted effect of over 50% in size. Note: potency is the fitted concentration of half-maximal effect. An outline of the steps: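 Measures live-cell protease fluorescence (CellTiter-Fluor) in PXR-Luc HepG2 cells treated 24hr with compounds at 37C. Cells had 5hr to attach before pin transfer of DMSO solutions.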
In general terms: In qHTS, concentration-response curves come from the screen itself.

Assay [2] is described as follows: Caspase-3/7 induction in CHO-K1 cells by small molecules, qHTS cell viability counter screen (AID 1346979). Note: nearly all actives have a fitted effect of over 35% in size. Note: potency is the fitted concentration of half-maximal effect. An outline of the steps:
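In the same wells as the caspase read, viability of compound-treated wild-type CHO-K1 cells was assessed using CellTiter-Fluor, added after 16hr at 37C and measured by fluorescence following 1hr further incubation.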

Assay [3] in a line: Caspase-3/7 induction in CHO-K1 cells by small molecules, qHTS assay (AID 1346980). Note: nearly all actives have a fitted effect of over 15% in size. The method in brief:
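Wild-type CHO-K1 cells exposed to compounds for 17hr at 37 C, 5% CO2. Caspase-3/7 activity then measured by Caspase-Glo 3/7 luminescence after 30min at room temperature.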

Assay [4] can be described thus: Caspase-3/7 induction in HepG2 cells by small molecules, qHTS cell viability counter screen (AID 1346981). Note: nearly all actives have a fitted effect of over 30% in size. Note: potency is the fitted concentration of half-maximal effect. The method in brief:
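Wild-type HepG2 cells, 2,000/well, settled 5 hr at 37 C, 5% CO2 before compound addition. Viability read by CellTiter-Fluor fluorescence, reagent added after 16 hr compound exposure, then 1 hr at 37C, in the same wells as the caspase read.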

For assay [5], the target named is Nuclear receptor subfamily 1 group I member 2 (Homo sapiens) (UniProt O75469). Description: Human pregnane X receptor (PXR) small molecule agonists, qHTS assay (AID 1346982). Note: nearly all actives have a fitted effect of over 35% in size. Note: potency is the fitted concentration of half-maximal effect. The method in brief:
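PXR-Luc HepG2 reporter cells (CYP3A4-driven luciferase) in 5% charcoal-stripped FBS medium, plated 5 h before compound addition, then treated 24 h at 37C. Luciferase read by ONE-Glo luminescence after 30 min at room temperature.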

The target of assay [6] is Nuclear receptor subfamily 1 group I member 2 (Rattus norvegicus) (UniProt Q9R1A7). Description: Rat pregnane X receptor (rPXR) activation by small molecules, qHTS assay (AID 1346983). Note: nearly all actives have a fitted effect of over 20% in size. The note with it: rPXR luciferase reporter cells, One-Glo luminescence, 24 h; hits give high values. The method in brief: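 Cell-based rPXR activation assay: rPXR cells, 2,000 per well, rested 5hr at 37 C, then exposed to compounds in DMSO for 24 hr at 37 C. Luciferase activity read by One-Glo luminescence after 30 min at room temperature.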

For assay [7], the target named is Nuclear receptor subfamily 1 group I member 2 (Homo sapiens) (UniProt O75469). Description: CYP3A4 induction through human pregnane X receptor (PXR) by small molecules, qHTS assay (AID 1346984). Note: nearly all actives have a fitted effect of over 40% in size. An outline of the steps:
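DPX-2 HepG2 cells carrying a PXR response element and CYP3A4-promoter luciferase construct, treated with compounds 24 hr at 37C. Then P450-Glo CYP3A4 Luciferin-IPA substrate (3uM final) for 3 hr at 37C, One-Glo added, luminescence read.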

The target is the same in assay [8]. The assay can be described thus: Human pregnane X receptor (PXR) activation by small molecules, qHTS assay (AID 1346985). Note: nearly all actives have a fitted effect of over 40% in size. Note: potency is the fitted concentration of half-maximal effect. An outline of the steps: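 DPX-2 cells (HepG2 co-transfected with a PXR response element and a CYP3A4-promoter luciferase construct) were seeded at 2,000 per well, rested 5 hr at 37C, then exposed to DMSO-dissolved compounds for 24 hr. Activation was read as luciferase luminescence.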

Assay [9] addresses Acetylcholinesterase (Homo sapiens) (UniProt P22303). The assay can be described thus: Acetylcholinesterase (AChE) small molecule antagonists: colormetric cell-based qHTS assay (AID 1347395; calls by dose curve; note: nearly all actives have a fitted effect of over 30% in size). An outline of the steps:
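Endogenous AChE of human neuroblastoma SH-SY5Y cells was measured with an Ellman-type DTNB/acetylthiocholine mix. Compound pretreatment lasted 30 min at 37 C; substrate reaction ran 90 min at 37 C.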

The target is the same in assay [10]. Description: Acetylcholinesterase (AChE) small molecule antagonists: enzyme-based qHTS assay (AID 1347397; calls by dose curve; note: nearly all actives have a fitted effect of over 55% in size). The note with it: Potency: AChE enzyme activity inhibition; outcome: AChE enzyme activity inhibition. An outline of the steps: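 Recombinant human AChE (50 mU/mL) preincubated with compound 30 min at room temperature; acetylthiocholine plus DTNB then added, and thiocholine formation read colorimetrically after 10 min at room temperature. DMSO served as vehicle control.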

Assay [11] shares this target. The assay can be described thus: Acetylcholinesterase (AChE) small molecule antagonists: fluorescence cell-based qHTS assay (AID 1347398; calls by dose curve; note: nearly all actives have a fitted effect of over 50% in size). Conditions: Potency: AChE activity; outcome: AChE activity. An outline of the steps:
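SH-SY5Y cells (2000/well), attached overnight, incubated with compound 30 min at 37 C. Acetylthiocholine plus Thiolite Green then added for 40 min at room temperature. Thiocholine fluorescence (Ex/Em 490/520 nm) reports cellular AChE activity.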

Assay [12] shares this target. Description: Acetylcholinesterase (AChE) small molecule antagonists: enzyme-based qHTS assay with human liver microsomes (AID 1347399; calls by dose curve; note: nearly all actives have a fitted effect of over 60% in size). Conditions: Potency: qHTS inhibition; outcome: qHTS inhibition. The method in brief: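 Recombinant human AChE (50 mU/mL in the enzyme mix) and human liver microsomes (0.25 mg/mL final) were preincubated with compound and NADPH (0.25 mg/mL final) for 30 min at 37 C. Acetylthiocholine/DTNB was then added; thiocholine was read colorimetrically after 10 min at room temperature.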

The target in assay [13] is Cytochrome P450 2C19 (Homo sapiens) (UniProt P33261). Description: Cytochrome P450 Family 2 Subfamily C Member 19 (CYP2C19) small molecule antagonists: luciferase reporter qHTS assay (AID 1671197). Note: nearly all actives have a fitted effect of over 65% in size. Note: potency is the fitted concentration of half-maximal effect. The method in brief:
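Quantitative high-throughput screen of the Tox21 library using CYP2C19 with proluciferin substrate. Reaction: NADPH regeneration, 37C, 1 h, after 10 min compound preincubation at room temperature. Readout: luminescence.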
Background: In a reporter assay the amount or activity of a reporter protein is the signal.

Assay [14] addresses Cytochrome P450 2C9 (Homo sapiens) (UniProt P11712). Description: Cytochrome P450 Family 2 Subfamily C Member 9 (CYP2C9) small molecule antagonists: luciferase reporter qHTS assay (AID 1671198). Note: nearly all actives have a fitted effect of over 50% in size. Note: potency is the fitted concentration of half-maximal effect. The method in brief:
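P450-Glo proluciferin substrate with CYP2C9 enzyme; 10 min RT preincubation, then NADPH regeneration 1 h at 37C; luciferin detection reagent 20 min RT, luminescence in relative luminescence units.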

In assay [15] the target is Cytochrome P450 1A2 (Homo sapiens) (UniProt P05177). Description: Cytochrome P450 Family 1 Subfamily A Member 2 (CYP1A2) small molecule antagonists: luciferase reporter qHTS assay (AID 1671199). Note: nearly all actives have a fitted effect of over 50% in size. Note: potency is the fitted concentration of half-maximal effect. An outline of the steps: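 P450-Glo CYP1A2 enzyme–proluciferin substrate mix with compound 10 min at room temperature, then NADPH regeneration 1 h at room temperature. Luciferin detection reagent added, luminescence read after 20 min; furafylline positive control.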

Assay [16] has as its target Voltage-gated inwardly rectifying potassium channel KCNH2 (Homo sapiens) (UniProt Q12809). The assay can be described thus: Human Ether-a-go-go-Related Gene (hERG) channel small molecule antagonists: fluorescence cell-based qHTS assay (AID 1671200). An outline of the steps:
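Quantitative HTS in hERG-U2OS cells: thallium entry through the channel reports activity, read as continuous 480/540 nm fluorescence over 2 min after stimulus addition.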
For orientation: The hERG channel carries a current that helps repolarise heart muscle cells.

Assay [17] concerns the target Cytochrome P450 3A4 (Homo sapiens) (UniProt P08684). The assay can be described thus: Cytochrome P450 Family 3 Subfamily A Member 4 (CYP3A4) small molecule antagonists: luciferase reporter qHTS assay (AID 1671201). Note: nearly all actives have a fitted effect of over 50% in size. Note: potency is the fitted concentration of half-maximal effect. The method in brief:
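Inhibition of CYP3A4 is measured as loss of light: the enzyme converts a proluciferin substrate to luciferin, detected luminescently. Reaction ran 1 h at room temperature with NADPH regeneration after a 10 min compound preincubation.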

Assay [18] in a line: Caspase-3/7 induction in HepG2 cells by small molecules, qHTS assay (AID 1346978). Note: nearly all actives have a fitted effect of over 15% in size. An outline of the steps: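 Wild-type HepG2 cells, 2,000/well, settled 5 hr at 37 C and 5% CO2, then compound-treated for 17 hr; caspase-3/7 activity read by luminescent Caspase-Glo 3/7 after 30 min at room temperature.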
The target in assay [19] is Cytochrome P450 2D6 (Homo sapiens) (UniProt P10635). The assay can be described thus: Cytochrome P450 Family 2 Subfamily D Member 6 (CYP2D6) small molecule antagonists: luciferase reporter qHTS assay (AID 1671196). Note: nearly all actives have a fitted effect of over 50% in size. Note: potency is the fitted concentration of half-maximal effect. An outline of the steps:
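Cell-free P450-Glo system: CYP2D6 with proluciferin substrate was pre-incubated with compound for 10 min, then reacted with NADPH regeneration for 1 h at room temperature. Luciferin product was detected after 20 min, and data were reported as relative luminescence units.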
% is set by controls: 0 for no effect and ±100 for the full control effect.

Cytochrome P450 2C19 (Homo sapiens), sequence (P33261 whole entry, looked up): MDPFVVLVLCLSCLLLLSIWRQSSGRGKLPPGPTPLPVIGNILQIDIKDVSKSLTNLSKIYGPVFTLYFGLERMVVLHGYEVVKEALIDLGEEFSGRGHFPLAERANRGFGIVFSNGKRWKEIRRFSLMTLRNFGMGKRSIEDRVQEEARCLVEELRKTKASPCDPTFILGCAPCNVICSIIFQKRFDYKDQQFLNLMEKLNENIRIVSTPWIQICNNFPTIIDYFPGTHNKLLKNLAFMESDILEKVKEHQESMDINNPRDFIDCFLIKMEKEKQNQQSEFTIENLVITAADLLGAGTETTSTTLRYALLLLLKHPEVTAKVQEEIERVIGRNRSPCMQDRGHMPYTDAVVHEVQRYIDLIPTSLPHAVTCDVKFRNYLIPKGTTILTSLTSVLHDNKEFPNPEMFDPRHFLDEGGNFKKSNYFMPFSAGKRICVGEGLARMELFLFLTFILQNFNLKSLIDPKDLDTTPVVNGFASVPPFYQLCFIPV
Nuclear receptor subfamily 1 group I member 2 (Homo sapiens), sequence (O75469 whole entry, looked up): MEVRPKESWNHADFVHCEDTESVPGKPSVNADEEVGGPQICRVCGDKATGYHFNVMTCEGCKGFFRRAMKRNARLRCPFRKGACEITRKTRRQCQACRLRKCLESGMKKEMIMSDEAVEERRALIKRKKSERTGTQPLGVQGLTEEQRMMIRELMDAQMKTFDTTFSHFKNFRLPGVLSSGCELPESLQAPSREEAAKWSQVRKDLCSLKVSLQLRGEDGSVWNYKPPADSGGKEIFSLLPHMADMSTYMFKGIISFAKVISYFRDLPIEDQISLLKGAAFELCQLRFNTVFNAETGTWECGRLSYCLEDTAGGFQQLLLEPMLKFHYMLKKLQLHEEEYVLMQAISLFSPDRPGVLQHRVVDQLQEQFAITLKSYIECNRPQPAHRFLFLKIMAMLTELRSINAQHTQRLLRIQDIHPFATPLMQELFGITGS
Nuclear receptor subfamily 1 group I member 2 (Rattus norvegicus), sequence (Q9R1A7 whole entry, looked up): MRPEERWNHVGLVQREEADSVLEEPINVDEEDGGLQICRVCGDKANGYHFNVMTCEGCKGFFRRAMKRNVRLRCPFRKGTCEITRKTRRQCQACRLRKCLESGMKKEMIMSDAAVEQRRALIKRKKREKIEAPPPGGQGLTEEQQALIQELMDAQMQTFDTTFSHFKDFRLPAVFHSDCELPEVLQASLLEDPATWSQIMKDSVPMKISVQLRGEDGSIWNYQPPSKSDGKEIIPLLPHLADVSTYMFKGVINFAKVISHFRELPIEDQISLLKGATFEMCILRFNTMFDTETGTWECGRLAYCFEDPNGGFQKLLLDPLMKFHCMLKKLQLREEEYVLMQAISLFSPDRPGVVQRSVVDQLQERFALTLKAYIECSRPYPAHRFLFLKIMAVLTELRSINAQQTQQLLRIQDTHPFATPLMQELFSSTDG
Acetylcholinesterase (Homo sapiens), sequence (P22303 whole entry, looked up): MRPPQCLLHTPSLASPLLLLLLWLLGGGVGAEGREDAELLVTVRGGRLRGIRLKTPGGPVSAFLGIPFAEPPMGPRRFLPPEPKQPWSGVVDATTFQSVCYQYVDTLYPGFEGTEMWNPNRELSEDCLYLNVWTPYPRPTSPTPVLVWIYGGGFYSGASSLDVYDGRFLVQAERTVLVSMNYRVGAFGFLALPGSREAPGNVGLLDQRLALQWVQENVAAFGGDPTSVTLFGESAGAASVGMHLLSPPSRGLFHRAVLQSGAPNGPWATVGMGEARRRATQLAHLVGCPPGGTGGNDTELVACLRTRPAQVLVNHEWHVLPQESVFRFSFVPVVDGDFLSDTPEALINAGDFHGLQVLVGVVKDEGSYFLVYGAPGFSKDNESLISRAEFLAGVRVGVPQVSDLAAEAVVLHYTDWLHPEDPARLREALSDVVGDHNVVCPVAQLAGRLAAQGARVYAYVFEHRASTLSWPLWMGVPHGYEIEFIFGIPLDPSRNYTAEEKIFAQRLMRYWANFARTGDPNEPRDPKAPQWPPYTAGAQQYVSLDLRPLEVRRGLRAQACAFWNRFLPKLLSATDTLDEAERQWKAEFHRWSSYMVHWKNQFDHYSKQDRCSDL
Voltage-gated inwardly rectifying potassium channel KCNH2 (Homo sapiens), sequence (Q12809 whole entry, looked up): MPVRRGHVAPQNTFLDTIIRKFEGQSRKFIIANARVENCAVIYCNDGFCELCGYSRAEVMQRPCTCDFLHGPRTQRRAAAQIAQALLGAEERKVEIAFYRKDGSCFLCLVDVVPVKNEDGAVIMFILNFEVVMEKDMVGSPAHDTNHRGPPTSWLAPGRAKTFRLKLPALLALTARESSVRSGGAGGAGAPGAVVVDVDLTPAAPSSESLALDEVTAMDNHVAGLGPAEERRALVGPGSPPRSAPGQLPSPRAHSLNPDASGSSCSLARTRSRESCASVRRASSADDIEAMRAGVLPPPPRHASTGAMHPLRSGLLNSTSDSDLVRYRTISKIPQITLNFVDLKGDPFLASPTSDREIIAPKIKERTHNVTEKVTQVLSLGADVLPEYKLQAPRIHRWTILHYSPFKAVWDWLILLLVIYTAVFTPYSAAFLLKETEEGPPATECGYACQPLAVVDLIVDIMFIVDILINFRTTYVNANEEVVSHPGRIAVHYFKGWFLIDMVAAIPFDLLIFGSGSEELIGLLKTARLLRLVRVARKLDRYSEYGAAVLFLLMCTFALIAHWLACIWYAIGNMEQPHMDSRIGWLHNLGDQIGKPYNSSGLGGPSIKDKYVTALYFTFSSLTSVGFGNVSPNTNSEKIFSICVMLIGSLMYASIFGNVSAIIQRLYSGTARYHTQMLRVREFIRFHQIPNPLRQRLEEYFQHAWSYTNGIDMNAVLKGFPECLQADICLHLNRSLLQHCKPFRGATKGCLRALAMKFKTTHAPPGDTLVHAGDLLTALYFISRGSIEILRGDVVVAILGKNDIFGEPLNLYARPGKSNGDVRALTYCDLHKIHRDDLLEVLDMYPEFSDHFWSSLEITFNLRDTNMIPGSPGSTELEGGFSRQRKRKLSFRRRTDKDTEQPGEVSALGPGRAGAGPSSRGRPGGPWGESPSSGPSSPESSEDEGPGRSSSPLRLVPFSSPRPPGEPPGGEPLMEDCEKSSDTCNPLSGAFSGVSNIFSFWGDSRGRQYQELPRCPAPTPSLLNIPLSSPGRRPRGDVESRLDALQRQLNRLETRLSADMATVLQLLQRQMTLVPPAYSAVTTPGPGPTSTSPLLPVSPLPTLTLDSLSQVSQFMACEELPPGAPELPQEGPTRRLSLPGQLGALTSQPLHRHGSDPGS
Cytochrome P450 3A4 (Homo sapiens), sequence (P08684 whole entry, looked up): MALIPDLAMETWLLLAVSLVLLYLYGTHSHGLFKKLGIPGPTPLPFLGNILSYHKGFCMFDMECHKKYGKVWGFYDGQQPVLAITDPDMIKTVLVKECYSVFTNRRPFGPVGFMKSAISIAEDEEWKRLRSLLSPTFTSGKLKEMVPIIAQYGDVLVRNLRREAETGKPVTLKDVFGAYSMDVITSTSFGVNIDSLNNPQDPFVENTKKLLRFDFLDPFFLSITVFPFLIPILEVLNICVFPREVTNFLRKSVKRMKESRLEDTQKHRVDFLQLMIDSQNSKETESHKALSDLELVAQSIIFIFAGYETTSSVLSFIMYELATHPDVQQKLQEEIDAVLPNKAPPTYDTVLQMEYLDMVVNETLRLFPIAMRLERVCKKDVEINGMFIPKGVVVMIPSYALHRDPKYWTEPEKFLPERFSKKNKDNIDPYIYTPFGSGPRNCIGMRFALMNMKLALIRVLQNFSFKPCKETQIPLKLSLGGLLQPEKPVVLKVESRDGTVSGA
Cytochrome P450 2D6 (Homo sapiens), sequence (P10635 whole entry, looked up): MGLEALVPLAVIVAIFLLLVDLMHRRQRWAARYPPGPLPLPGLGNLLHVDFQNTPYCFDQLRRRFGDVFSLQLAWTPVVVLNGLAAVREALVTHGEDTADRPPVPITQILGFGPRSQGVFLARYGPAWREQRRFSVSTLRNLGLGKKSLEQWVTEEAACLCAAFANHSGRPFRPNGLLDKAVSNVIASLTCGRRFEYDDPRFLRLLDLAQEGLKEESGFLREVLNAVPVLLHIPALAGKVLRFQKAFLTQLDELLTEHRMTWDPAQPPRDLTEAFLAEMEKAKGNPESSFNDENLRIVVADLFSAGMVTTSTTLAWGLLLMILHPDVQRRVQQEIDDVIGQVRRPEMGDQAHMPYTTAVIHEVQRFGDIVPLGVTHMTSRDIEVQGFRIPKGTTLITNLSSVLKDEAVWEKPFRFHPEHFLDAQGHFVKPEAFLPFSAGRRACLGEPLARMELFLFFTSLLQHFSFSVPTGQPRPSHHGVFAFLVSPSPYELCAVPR
Cytochrome P450 1A2 (Homo sapiens), sequence (P05177 whole entry, looked up): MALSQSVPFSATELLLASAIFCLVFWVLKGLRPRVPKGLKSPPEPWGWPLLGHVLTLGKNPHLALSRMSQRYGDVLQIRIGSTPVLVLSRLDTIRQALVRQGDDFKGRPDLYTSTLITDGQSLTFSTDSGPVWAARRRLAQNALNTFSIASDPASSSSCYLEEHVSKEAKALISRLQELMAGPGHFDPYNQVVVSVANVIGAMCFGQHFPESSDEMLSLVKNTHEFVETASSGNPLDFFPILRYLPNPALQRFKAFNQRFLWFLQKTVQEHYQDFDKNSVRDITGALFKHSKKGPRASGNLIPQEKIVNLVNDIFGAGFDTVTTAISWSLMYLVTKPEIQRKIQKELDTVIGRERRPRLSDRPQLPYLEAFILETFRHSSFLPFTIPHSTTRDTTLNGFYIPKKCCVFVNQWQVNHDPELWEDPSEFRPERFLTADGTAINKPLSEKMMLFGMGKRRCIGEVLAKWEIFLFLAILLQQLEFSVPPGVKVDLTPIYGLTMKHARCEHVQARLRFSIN

As to `FC(F)OC(F)(F)C(F)Cl` (configuration not stated), the Potency entry in [1], in assay [2], in assay [3], in assay [4], in assay [5] and in assay [8] was “inactive” in each case. The Potency entry in assay [9], in assay [10], in assay [11], in assay [12], in assay [13] and in assay [14] was “inactive” throughout. Further, the Potency result in assay [16] and in assay [17] was “inactive” throughout. The max activation in [6] is -2.15%. Further, in [7], the call was inactive. The Potency in [15] is 35.6 µM (active).

As to `CC(C)(C)NCC(O)c1ccccc1Cl` (configuration not stated), the Potency result in [1], in [2], in assay [3], in assay [4], in [5] and in assay [8] was “inactive” each time. Further, the Potency result in assay [9], in assay [10], in [11], in [12], in [13] and in assay [14] was “inactive” in each case. In addition, the Potency result in assay [15], in assay [16] and in assay [17] was “inactive” in each case. In assay [6], the max activation is -2.03%. In assay [7], the outcome was inactive.

For `COc1ccc(C(=O)c2c(C)n(CCN3CCOCC3)c3ccccc23)cc1`, the Potency entry in [1], in assay [18], in assay [3], in assay [10], in assay [11] and in assay [12] was “inactive” in each case. Also, the Potency entry in assay [16] is “inactive”. Besides, the Potency in [5] was 9.44 µM (active); in [8], 14.1 µM (active); in assay [19], 15.5 µM (active); in [13] it was 34.7 µM (active); in assay [14], 12.3 µM (active). Moreover, the max activation in assay [6] is 9.34%. Moreover, the compound was called inactive in assay [7].

For `C[N+](C)(C)CC1CO1` (configuration not stated), the Potency result in assay [1], in assay [2], in assay [3], in assay [4], in assay [5] and in assay [9] was “inactive” throughout. In addition, the Potency entry in assay [10], in [11], in [12], in assay [19], in assay [13] and in assay [14] was “inactive” each time. Moreover, the Potency entry in assay [16] and in assay [17] was “inactive” each time.

Turning to `NC(=O)CF`, the Potency entry in assay [1], in [18], in assay [3], in assay [4], in assay [5] and in [9] was “inactive” in each case. Moreover, the Potency result in [10], in assay [11], in assay [12], in assay [13], in assay [14] and in [15] was “inactive” each time. For the same compound, the Potency result in [16] and in [17] was “inactive” in each case.

Take `CC(C)(c1ccccc1)c1cc(-n2nc3ccccc3n2)c(O)c(C(C)(C)c2ccccc2)c1`: the Potency result in assay [1], in assay [18], in [3], in [4], in assay [5] and in [10] was “inactive” in each case. Moreover, the Potency entry in assay [11], in [12], in [13], in assay [14], in assay [16] and in assay [17] was “inactive” in each case.

As to `O=[N+]([O-])/C=C/c1ccccc1`, the Potency was 24.7 µM (active) and 19.3 µM (active) in assay [1]; 6.97 µM (active) and 12.2 µM (active) in assay [2]; 31.1 µM (active) and 61.1 µM (active) in assay [4]. For the same compound, the Potency entry in assay [3] was “inactive”.

With `CCCSP(=S)(OCC)Oc1ccc(SC)cc1` (configuration not stated), the Potency result in assay [1], in assay [2], in assay [3], in assay [4], in assay [9] and in assay [10] was “inactive” throughout. The Potency result in [11], in assay [12] and in assay [16] was “inactive” each time. Moreover, the Potency in [5] was 17.2 µM (active); in assay [19] it was 25.2 µM (active); in assay [13] it was 0.399 µM (active); in assay [14], 2.52 µM (active); in assay [15], 2 µM (active); in assay [17] it was 3.17 µM (active).
